Source: PubChem BioAssay (NCI)
Several values for one entry are separate records, joined by “and”; a condition that tells them apart may be missing. Equal entries are not always repeated. This is part of a sample that, as a whole, favours compounds with a hit. Of some 83,000 tested, about 20% had one in any assay.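 Activity criterion: percent growth below 10, measured after cells in 96-well plates were exposed to a single compound concentration for 48 hours.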 Activity calls are given as the source filed them.

Experiments:
Assay in all cases: NCI-60 one-dose screen, 48 h (100 = growth as untreated, 0 = no growth, -100 = all killed)
HCT-15 colon = details: 10 µM unless noted
HT29 colon = details: 10 µM unless noted
SNB-75 CNS = details: 10 µM unless noted
SNB-19 CNS = details: 10 µM unless noted
PC-3 prostate = details: 10 µM unless noted
SK-MEL-5 melanoma = details: 10 µM unless noted
UACC-62 melanoma = details: 10 µM unless noted
LOX IMVI melanoma = details: 10 µM unless noted
SK-MEL-28 melanoma = details: 10 µM unless noted
SK-MEL-2 melanoma = details: 10 µM unless noted
EKVX NSCLC = details: 10 µM
SN12C renal = details: 10 µM unless noted
UO-31 renal = details: 10 µM unless noted
TK-10 renal = details: 10 µM unless noted
ACHN renal = details: 10 µM unless noted
CAKI-1 renal = details: 10 µM unless noted
A498 renal = details: 10 µM unless noted
U251 CNS = details: 10 µM unless noted
CCRF-CEM leukemia = details: 10 µM
MOLT-4 leukemia = details: 10 µM unless noted

## CC(C)(O)C(=O)O
HCT-15 colon
  growth: 105% (inactive)
HT29 colon
  growth: 104% (inactive)
SNB-75 CNS
  growth: 94.6% (inactive)
SNB-19 CNS
  growth: 103% (inactive)
PC-3 prostate
  growth: 98.2% (inactive)
SK-MEL-5 melanoma
  growth: 103% (inactive)
UACC-62 melanoma
  growth: 103% (inactive)
LOX IMVI melanoma
  growth: 101% (inactive)
SK-MEL-28 melanoma
  growth: 104% (inactive)
SK-MEL-2 melanoma
  growth: 112% (inactive)
EKVX NSCLC
  growth: 94% (inactive)
SN12C renal
  growth: 102% (inactive)
UO-31 renal
  growth: 95.2% (inactive)
TK-10 renal
  growth: 98.9% (inactive)
ACHN renal
  growth: 104% (inactive)
CAKI-1 renal
  growth: 101% (inactive)
A498 renal
  growth: 103% (inactive)

## CC(C)NCC(O)c1ccc(O)c(O)c1 (configuration not stated)
HCT-15 colon
  growth: 104% (inactive) and 106% (inactive) and 99.5% (inactive)
HT29 colon
  growth: 100% (inactive) and 111% (inactive)
SNB-75 CNS
  growth: 75.3% (inactive) and 83.1% (inactive) and 82.2% (inactive)
SNB-19 CNS
  growth: 101% (inactive) and 89.5% (inactive) and 93.5% (inactive)
U251 CNS
  growth: 98.6% (inactive) and 118% (inactive) and 99.2% (inactive)
PC-3 prostate
  growth: 93.8% (inactive) and 95.8% (inactive)
SK-MEL-5 melanoma
  growth: 94.6% (inactive) and 90.3% (inactive) and 120% (inactive)
UACC-62 melanoma
  growth: 101% (inactive) and 109% (inactive) and 98.5% (inactive)
LOX IMVI melanoma
  growth: 94.2% (inactive) and 111% (inactive) and 95.4% (inactive)
SK-MEL-28 melanoma
  growth: 107% (inactive) and 116% (inactive) and 101% (inactive)
SK-MEL-2 melanoma
  growth: 110% (inactive) and 240% (inactive)
EKVX NSCLC
  growth: 104% (inactive) and 85% (inactive) and 91.2% (inactive)
SN12C renal
  growth: 76.5% (inactive) and 91.4% (inactive) and 92.8% (inactive)
UO-31 renal
  growth: 82.6% (inactive) and 106% (inactive) and 76.1% (inactive)
TK-10 renal
  growth: 92.5% (inactive) and 87.4% (inactive)
ACHN renal
  growth: 89.6% (inactive) and 104% (inactive)
CAKI-1 renal
  growth: 93.6% (inactive) and 83.6% (inactive)
A498 renal
  growth: 95.8% (inactive) and 119% (inactive) and 78.3% (inactive)
CCRF-CEM leukemia
  growth: 90.8% (inactive) and 100% (inactive) and 103% (inactive)

## O=[N+]([O-])c1cccc(SSc2cccc([N+](=O)[O-])c2)c1
HCT-15 colon
  growth: 91.9% (inactive)
HT29 colon
  growth: 102% (inactive)
SNB-75 CNS
  growth: 102% (inactive)
SNB-19 CNS
  growth: 91.1% (inactive)
PC-3 prostate
  growth: 82.6% (inactive)
SK-MEL-5 melanoma
  growth: 99.4% (inactive)
UACC-62 melanoma
  growth: 94.2% (inactive)
LOX IMVI melanoma
  growth: 100% (inactive)
SK-MEL-28 melanoma
  growth: 110% (inactive)
SK-MEL-2 melanoma
  growth: 98.5% (inactive)
EKVX NSCLC
  growth: 106% (inactive)
SN12C renal
  growth: 93.7% (inactive)
UO-31 renal
  growth: 86.5% (inactive)
TK-10 renal
  growth: 109% (inactive)
ACHN renal
  growth: 99.5% (inactive)
CAKI-1 renal
  growth: 103% (inactive)
A498 renal
  growth: 119% (inactive)
CCRF-CEM leukemia
  growth: 50.6% (inactive)

## Cn1cnc([N+](=O)[O-])c1Sc1ncn[nH]1
HCT-15 colon
  growth: 107% (inactive)
HT29 colon
  growth: 104% (inactive)
SNB-75 CNS
  growth: 85.6% (inactive)
SNB-19 CNS
  growth: 111% (inactive)
U251 CNS
  growth: 108% (inactive)
SK-MEL-5 melanoma
  growth: 104% (inactive)
UACC-62 melanoma
  growth: 108% (inactive)
LOX IMVI melanoma
  growth: 93.1% (inactive)
SK-MEL-28 melanoma
  growth: 104% (inactive)
EKVX NSCLC
  growth: 101% (inactive)
SN12C renal
  growth: 101% (inactive)
UO-31 renal
  growth: 82.9% (inactive)
TK-10 renal
  growth: 106% (inactive)
ACHN renal
  growth: 110% (inactive)
A498 renal
  growth: 117% (inactive)

## NC(=O)NCCCC(N)C(=O)O (configuration not stated)
HCT-15 colon
  growth: 109% (inactive)
HT29 colon
  growth: 101% (inactive)
SNB-75 CNS
  growth: 104% (inactive)
SNB-19 CNS
  growth: 92.1% (inactive)
U251 CNS
  growth: 96.2% (inactive)
PC-3 prostate
  growth: 95.5% (inactive)
SK-MEL-5 melanoma
  growth: 113% (inactive)
UACC-62 melanoma
  growth: 102% (inactive)
LOX IMVI melanoma
  growth: 67.6% (inactive)
SK-MEL-28 melanoma
  growth: 99% (inactive)
SK-MEL-2 melanoma
  growth: 95.4% (inactive)
SN12C renal
  growth: 104% (inactive)
UO-31 renal
  growth: 82.8% (inactive)
TK-10 renal
  growth: 99.3% (inactive)
ACHN renal
  growth: 98.7% (inactive)
CAKI-1 renal
  growth: 84.6% (inactive)
A498 renal
  growth: 113% (inactive)
MOLT-4 leukemia
  growth: 88.7% (inactive)

## ClCCOCCOc1ccc(C2CCCCC2)cc1
HCT-15 colon
  growth: 105% (inactive)
HT29 colon
  growth: 106% (inactive)
SNB-75 CNS
  growth: 98.2% (inactive)
SNB-19 CNS
  growth: 98.4% (inactive)
U251 CNS
  growth: 89.7% (inactive)
PC-3 prostate
  growth: 101% (inactive)
SK-MEL-5 melanoma
  growth: 98.8% (inactive)
UACC-62 melanoma
  growth: 98.6% (inactive)
LOX IMVI melanoma
  growth: 107% (inactive)
SK-MEL-28 melanoma
  growth: 102% (inactive)
SK-MEL-2 melanoma
  growth: 102% (inactive)
SN12C renal
  growth: 96.3% (inactive)
UO-31 renal
  growth: 99.5% (inactive)
TK-10 renal
  growth: 108% (inactive)
ACHN renal
  growth: 108% (inactive)
CAKI-1 renal
  growth: 97.3% (inactive)
A498 renal
  growth: 73.1% (inactive)
CCRF-CEM leukemia
  growth: 107% (inactive)

## NC(Cc1c[nH]c2ccccc12)C(=O)O (configuration not stated)
HCT-15 colon
  growth: 107% (inactive) and 104% (inactive)
HT29 colon
  growth: 110% (inactive) and 97.4% (inactive)
SNB-75 CNS
  growth: 94.4% (inactive) and 79.6% (inactive)
SNB-19 CNS
  growth: 104% (inactive)
U251 CNS
  growth: 103% (inactive) and 97.4% (inactive)
PC-3 prostate
  growth: 91% (inactive) and 86.7% (inactive)
SK-MEL-5 melanoma
  growth: 124% (inactive) and 101% (inactive)
UACC-62 melanoma
  growth: 87.3% (inactive) and 92.5% (inactive)
LOX IMVI melanoma
  growth: 96.1% (inactive) and 95.8% (inactive)
SK-MEL-28 melanoma
  growth: 132% (inactive) and 106% (inactive)
SK-MEL-2 melanoma
  growth: 110% (inactive)
EKVX NSCLC
  growth: 93.1% (inactive) and 101% (inactive)
SN12C renal
  growth: 101% (inactive)
UO-31 renal
  growth: 91.9% (inactive) and 72.6% (inactive)
TK-10 renal
  growth: 103% (inactive) and 98.8% (inactive)
ACHN renal
  growth: 99.8% (inactive) and 100% (inactive)
A498 renal
  growth: 109% (inactive) and 106% (inactive)
CCRF-CEM leukemia
  growth: 105% (inactive) and 102% (inactive)
MOLT-4 leukemia
  growth: 3.12% (active) and 100% (inactive)

## O=c1[nH]cnc2c1ncn2C1OC(CO)C(O)C1O (configuration not stated)
HCT-15 colon
  growth: 135% (inactive) and 124% (inactive) and 110% (inactive)
HT29 colon
  growth: 116% (inactive) and 109% (inactive)
SNB-75 CNS
  growth: 115% (inactive) and 99.9% (inactive) and 98.8% (inactive)
SNB-19 CNS
  growth: 99.5% (inactive) and 106% (inactive) and 93.5% (inactive)
U251 CNS
  growth: 108% (inactive) and 110% (inactive) and 102% (inactive)
PC-3 prostate
  growth: 89.3% (inactive) and 81.6% (inactive) and 98.8% (inactive)
SK-MEL-5 melanoma
  growth: 106% (inactive) and 109% (inactive) and 107% (inactive)
UACC-62 melanoma
  growth: 96.1% (inactive) and 106% (inactive) and 98.6% (inactive)
LOX IMVI melanoma
  growth: 101% (inactive) and 103% (inactive) and 91.7% (inactive)
SK-MEL-28 melanoma
  growth: 113% (inactive) and 116% (inactive) and 118% (inactive)
SK-MEL-2 melanoma
  growth: 110% (inactive)
EKVX NSCLC
  growth: 123% (inactive) and 107% (inactive) and 93.1% (inactive)
SN12C renal
  growth: 99.8% (inactive) and 121% (inactive) and 96.1% (inactive)
UO-31 renal
  growth: 113% (inactive) and 102% (inactive) and 55.3% (inactive)
TK-10 renal
  growth: 113% (inactive) and 114% (inactive) and 106% (inactive)
ACHN renal
  growth: 116% (inactive) and 109% (inactive) and 105% (inactive)
CAKI-1 renal
  growth: 113% (inactive) and 95.3% (inactive) and 63.4% (inactive)
A498 renal
  growth: 116% (inactive) and 129% (inactive) and 113% (inactive)
CCRF-CEM leukemia
  growth: 99.5% (inactive) and 90.3% (inactive) and 69.9% (inactive)

## CC1CCC2(OC1)OC1CC3C4CC=C5CC(O)CCC5(C)C4CCC3(C)C1C2C (configuration not stated)
HCT-15 colon
  growth: 105% (inactive)
HT29 colon
  growth: 108% (inactive)
SNB-75 CNS
  growth: 83% (inactive)
SNB-19 CNS
  growth: 96.1% (inactive)
U251 CNS
  growth: 94.8% (inactive)
PC-3 prostate
  growth: 96.4% (inactive)
SK-MEL-5 melanoma
  growth: 105% (inactive)
UACC-62 melanoma
  growth: 90.6% (inactive)
LOX IMVI melanoma
  growth: 91.2% (inactive)
SK-MEL-28 melanoma
  growth: 115% (inactive)
SK-MEL-2 melanoma
  growth: 122% (inactive)
EKVX NSCLC
  growth: 96.6% (inactive)
SN12C renal
  growth: 100% (inactive)
UO-31 renal
  growth: 86% (inactive)
TK-10 renal
  growth: 101% (inactive)
ACHN renal
  growth: 93.5% (inactive)
A498 renal
  growth: 110% (inactive)
CCRF-CEM leukemia
  growth: -55.7% (active)

## CCc1cc(C)cc(O)c1
HCT-15 colon
  growth: 111% (inactive)
HT29 colon
  growth: 99.4% (inactive)
SNB-75 CNS
  growth: 98% (inactive)
SNB-19 CNS
  growth: 103% (inactive)
U251 CNS
  growth: 96% (inactive)
PC-3 prostate
  growth: 97.1% (inactive)
SK-MEL-5 melanoma
  growth: 105% (inactive)
UACC-62 melanoma
  growth: 108% (inactive)
LOX IMVI melanoma
  growth: 105% (inactive)
SK-MEL-28 melanoma
  growth: 111% (inactive)
EKVX NSCLC
  growth: 101% (inactive)
SN12C renal
  growth: 105% (inactive)
UO-31 renal
  growth: 77.3% (inactive)
TK-10 renal
  growth: 98.6% (inactive)
ACHN renal
  growth: 117% (inactive)
A498 renal
  growth: 102% (inactive)
CCRF-CEM leukemia
  growth: 98.4% (inactive)
MOLT-4 leukemia
  growth: 98.1% (inactive)

## Nc1nc(N)c2[nH]cnc2n1
HCT-15 colon
  growth: 107% (inactive)
HT29 colon
  growth: 101% (inactive)
SNB-75 CNS
  growth: 91.3% (inactive)
SNB-19 CNS
  growth: 96.1% (inactive)
PC-3 prostate
  growth: 79.3% (inactive)
SK-MEL-5 melanoma
  growth: 98.1% (inactive)
UACC-62 melanoma
  growth: 84.3% (inactive)
LOX IMVI melanoma
  growth: 83% (inactive)
SK-MEL-28 melanoma
  growth: 99.9% (inactive)
SK-MEL-2 melanoma
  growth: 109% (inactive)
EKVX NSCLC
  growth: 97.5% (inactive)
SN12C renal
  growth: 102% (inactive)
UO-31 renal
  growth: 86.9% (inactive)
TK-10 renal
  growth: 121% (inactive)
ACHN renal
  growth: 89.3% (inactive)
CAKI-1 renal
  growth: 84.6% (inactive)
A498 renal
  growth: 109% (inactive)
CCRF-CEM leukemia
  growth: 98.2% (inactive)
